Results published in PubChem BioAssay AID1159580 (chemical genetic matrix, 2015).
Out of some 5,500 compounds screened, about 2,000 (36%) were called active. Inconclusive results (about 18%) are left out. Some of the results follow. A number with no mark means an inactive call. No stated cut-off is given here; in the data, active means normalized growth mostly below about 0.91 (no sharp cut-off); inconclusive means no clear call, values can overlap the other calls; inactive means mostly above about 0.92.

Test: chemical genetic growth profiling, strain panel (AID 1159580);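 further: tested at 20 µM; growth read once vehicle control cultures reached saturation at 30 °C; 1 = growth at the plate median or of vehicle wells; lower values mean less growth of the strain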
Details: S. cerevisiae deletion strains, growth OD

In the case of `O=C(NC1CCN(Cc2ccc(Cl)c(Cl)c2)CC1)c1ccccc1`, the normalized growth (locus YAL013W, strain DEP1, active compounds read low) is reported as 1.01, the normalized growth (locus YBR229C, strain ROT2, active compounds read low) is reported as 1 and the normalized growth (locus YDL101C, strain DUN1, active compounds read low) is reported as 0.996. For the same molecule, the normalized growth (locus YDR150W, strain NUM1, active compounds read low) was 0.977, the normalized growth (locus YEL061C, strain CIN8, active compounds read low) was 0.946 and the normalized growth (locus YGR078C, strain PAC10, active compounds read low) was 1.01. The normalized growth (locus YGR229C, strain SMI1, active compounds read low) was 1, the normalized growth (locus YHR030C, strain SLT2, active compounds read low) was 0.641 (active) and the normalized growth (locus YHR087W, strain rtc3, active compounds read low) was 0.987. The normalized growth (locus YJR043C, strain POL32, active compounds read low) was 1.01, the normalized growth (locus YJR075W, strain HOC1, active compounds read low) was 1.02 and the normalized growth (locus YKL190W, strain CNB1, active compounds read low) was 1. The normalized growth (locus YLR039C, strain RIC1, active compounds read low) was 0.94, the normalized growth (locus YLR058C, strain SHM2 (second series), active compounds read low) was 1.01 and the normalized growth (locus YLR085C, strain ARP6, active compounds read low) was 0.86. It also gave a normalized growth (locus YLR262C, strain YPT6, active compounds read low) of 0.825, a normalized growth (locus YML094W, strain GIM5, active compounds read low) of 0.889 and a normalized growth (locus YMR219W, strain ESC1, active compounds read low) of 0.992. For the same molecule, the normalized growth (locus YMR263W, strain SAP30, active compounds read low) was 0.998, the normalized growth (locus YNL153C, strain GIM3, active compounds read low) was 0.988 and the normalized growth (locus YNL298W, strain CLA4 (second series), active compounds read low) was 0.986. For the same molecule, the normalized growth (locus YNL322C, strain KRE1, active compounds read low) was 1, the normalized growth (locus YNR030W, strain Alg12, active compounds read low) was 0.96 and the normalized growth (locus YOL006C, strain TOP1, active compounds read low) was 0.683 (active). For the same molecule, the normalized growth (locus YPL055C, strain LGE1, active compounds read low) was 0.995, the normalized growth (locus YPL241C, strain CIN2, active compounds read low) was 0.93 and the normalized growth (locus YPR135W, strain CTF4, active compounds read low) was 0.783.
